High-throughput results from PubChem BioAssay.
A selection: hits, their analogues and other compounds. The true share with any hit is near 19%.
IL-1B inflam inh – inflammasome signaling inhibition, IL-1 beta readout. activity change, % at 57.5 µM. THP-1 LPS/ATP IL-1B secretion, AlphaLISA, 16 h; stronger effect = lower value. 360,000 compounds, 4.7% hits; in the data active = activity change below about -50%; inconclusive = mostly about -30% to -49%
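THP-1 cells pretreated 1 hr with compounds (up to 57.5 uM final), then stimulated with LPS (250 ng/mL final) plus ATP (1.25 mM final); secreted IL-1B measured by AlphaLISA after 16 hr, decreased signal indicating inhibition.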
DT40 TDP1 no CPT – qHTS for Inhibitors of human tyrosyl-DNA phosphodiesterase 1 (TDP1): qHTS in cells in absence of CPT | DT40 Tdp1-/- hTDP1 cells, no CPT, ATP luminescence, 48 h | Potency, µM (highest dose often 46.2 µM), without a hit: top-dose activity change, negative = growth inhibition, hits mostly inhibitors | 420,000 compounds, 15% hits | AID 686978, 2013; note: potency is the fitted concentration of half-maximal effect; nearly all actives have a fitted effect of over 55% in size
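Luminescent ATP content (CellTiter-Glo) served as the growth readout. Knockout chicken DT40 cells expressing human TDP1 were exposed to compounds without camptothecin for a minimum 48 hr at 37 °C.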
HT1080NT lethal – kills 2HG-producing HT-1080-NT fibrosarcoma cells. Potency, µM (top dose mostly 46.1 µM), for inactives: at the highest dose activity, negative = less viability, actives largely listed as cytotoxic. HT-1080-NT fibrosarcoma viability, CellTiter-Glo ATP luminescence, 48 h. 360,000 compounds, 1.6% hits;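 note: NT is the 2HG producing partner of a matched IDH1 knockdown line; potency is the fitted concentration of half-maximal effect; 0% = DMSO-treated cells and -100% = media-only wells without cells; nearly all actives have a fitted effect of over 55% in size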
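HT-1080-NT fibrosarcoma cells (2HG-overproducing), 750 cells/well in RPMI with 5% FBS, dosed after 2 h and incubated 48 h at 37C. CellTiter-Glo luminescence normalized to DMSO and no-cell wells; concentration-response curves fitted and classed.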
DT40 TDP1 CPT – DT40-hTDP1 cell growth loss with CPT; 420,000 compounds, 12% hits; chicken DT40 Tdp1-/-;hTDP1 cells + 20 nM CPT, ATP luminescence, 48 h; AID 686979; Potency, µM (titrated, usually from 46.2 µM), for the others: top-dose activity change, negative = growth inhibition, usual class: inhibitors; note: potency is the fitted concentration of half-maximal effect; nearly all actives have a fitted effect of over 55% in size
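Cell growth measured by CellTiter-Glo luminescence after a minimum 48 h, 37 C compound exposure with 20 nM CPT in Tdp1-knockout DT40 cells stably expressing hTDP1, seeded 400/well; qHTS titration format.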
HT1080 IDH1KD tx – HT-1080 IDH1 knockdown cell toxicity (counter line). HT-1080 IDH1 knockdown viability, ATP luminescence, 48 h. 360,000 compounds, 2% hits. Potency, µM (titrated, usually from 46.1 µM), for inactives: at the highest dose activity, negative = toxicity, most hits filed as cytotoxic;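 note: potency is the fitted concentration of half-maximal effect; 0% = DMSO wells and -100% = cell-free medium wells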
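Assay cells: HT-1080 with IDH1 knockdown, 750 per well, RPMI/5% FBS. Exposure: 48 h at 37 °C following 2 h pre-incubation. Read: CellTiter-Glo luminescence; fitted concentration-response, curve class assigned.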
Starred values were filed as active, the others as inactive; [ ] = dose if it differs, or a comment. Unless noted, calls come from the whole dose curve; as a rule, active = well fitted curve in the direction sought with a large enough effect; inconclusive = small, poorly fitted or top-dose-only effect, or another doubt; inactive = no such curve, though single readings can be large; an effect the other way counts as inactive or inconclusive. Unless noted, % is set by controls: 0 for no effect and ±100 for the full control effect.

O=C1c2ccccc2C(c2nnnn2-c2ccc3c(c2)OCCO3)N1Cc1ccco1 (configuration not stated) was read as IL-1B inflam inh -4, DT40 TDP1 no CPT inconclusive, HT1080NT lethal 18%, DT40 TDP1 CPT inconclusive and HT1080 IDH1KD tx 8%.
For CCCCc1ccc(NC(=S)Nc2cccnc2)cc1 the results were IL-1B inflam inh 14, DT40 TDP1 no CPT -18%, HT1080NT lethal 7%, DT40 TDP1 CPT 0% and HT1080 IDH1KD tx -1%.
For C=CC(=O)Nc1cccc(CN2C(=O)N(c3cc(OC)cc(OC)c3)Cc3cnc(NCCCCN(CC)CC)nc32)c1 the results were IL-1B inflam inh -60*, DT40 TDP1 no CPT inconclusive, HT1080NT lethal -14%, DT40 TDP1 CPT -12% and HT1080 IDH1KD tx 1%.
`Cc1ccc(N(Cc2cc3ccccc3[nH]c2=O)C(=O)c2cccs2)cc1C` gave IL-1B inflam inh -28, DT40 TDP1 no CPT 18µM*, HT1080NT lethal 14%, DT40 TDP1 CPT inconclusive and HT1080 IDH1KD tx 17%.
For COc1ccc(C(=O)c2sc3nc(-c4ccccc4)ccc3c2N)cc1 the results were IL-1B inflam inh -26, DT40 TDP1 no CPT -53%, HT1080NT lethal 4%, DT40 TDP1 CPT -54% and HT1080 IDH1KD tx -23%.
Screening CCOc1cc(/C=C2\SC(=O)N(CC(=O)Nc3ccccc3F)C2=O)cc([N+](=O)[O-])c1O returned IL-1B inflam inh -20, DT40 TDP1 no CPT 21µM*, HT1080NT lethal -6%, DT40 TDP1 CPT 8.2µM* and HT1080 IDH1KD tx 0%.
For N#CCCn1nc(-c2ccc(Br)cc2)cc1Nc1ccccc1NC(=O)C(F)(F)F the results were IL-1B inflam inh -78*, DT40 TDP1 no CPT inconclusive, HT1080NT lethal inconclusive, DT40 TDP1 CPT inconclusive and HT1080 IDH1KD tx inconclusive.
For CCOC(=O)c1csc(Nc2nc3ccc(F)cc3s2)n1 the results were IL-1B inflam inh 110, DT40 TDP1 no CPT 9.2µM*, HT1080NT lethal -25%, DT40 TDP1 CPT 21µM* and HT1080 IDH1KD tx inconclusive.
For CCOC(=O)C[C@H]1c2cc(F)ccc2S(=O)(=O)N1C1CCCCC1 the results were IL-1B inflam inh 36, DT40 TDP1 no CPT -11%, HT1080NT lethal 0%, DT40 TDP1 CPT 3% and HT1080 IDH1KD tx -2%.
`O=C(Cc1cscn1)N1CCOc2ccc(CN3CCN(c4ccccn4)CC3)cc2C1` gave DT40 TDP1 no CPT -14% and DT40 TDP1 CPT -1%[9.04 µM].
CC(=O)c1sc(Nc2ccccc2)nc1C was read as IL-1B inflam inh 29, DT40 TDP1 no CPT -15%, HT1080NT lethal 6%, DT40 TDP1 CPT -20% and HT1080 IDH1KD tx 7%.
`COc1ccc(NC(=O)C(c2ccccc2)n2c(=O)c(-c3ccco3)nc3ccccc32)cc1` (configuration not stated) gave IL-1B inflam inh -9, DT40 TDP1 no CPT 9.2µM*, HT1080NT lethal -16%, DT40 TDP1 CPT 10µM* and HT1080 IDH1KD tx -28%.
Cc1ccc(NCc2nc3ccccc3n2CCOc2ccccc2)cc1 was read as IL-1B inflam inh -96*, DT40 TDP1 no CPT 18µM*, HT1080NT lethal 8%, DT40 TDP1 CPT inconclusive and HT1080 IDH1KD tx 6%.
`CC(C)(C)C(=O)N1N=C(c2ccc(NS(C)(=O)=O)cc2)CC1c1cccs1` (configuration not stated) gave IL-1B inflam inh -20, DT40 TDP1 no CPT inconclusive, HT1080NT lethal inconclusive, DT40 TDP1 CPT inconclusive and HT1080 IDH1KD tx 16µM*.
O=C(CSc1nnc(-c2ccco2)o1)c1ccccc1Cl was read as IL-1B inflam inh -8, DT40 TDP1 no CPT 18%, HT1080NT lethal -1%, DT40 TDP1 CPT -13% and HT1080 IDH1KD tx -3%.
`Cc1ccc(-c2nnc3ccc(SCC(=O)c4ccccc4)nn23)cc1` gave DT40 TDP1 no CPT 14µM* and DT40 TDP1 CPT inconclusive.
For Cc1nc2ccccn2c1C(=O)N/N=C/c1cc(C)n(-c2ccc(Br)cc2)c1C the results were IL-1B inflam inh -22, DT40 TDP1 no CPT 21µM*, HT1080NT lethal -15%, DT40 TDP1 CPT 18µM* and HT1080 IDH1KD tx -22%.
CCNc1nc(NCC)nc(OCCOC(=O)c2ccccc2)n1 was read as IL-1B inflam inh 8, DT40 TDP1 no CPT -12%, HT1080NT lethal -2%, DT40 TDP1 CPT -14% and HT1080 IDH1KD tx 1%.
Screening CCOC(=O)c1c(S(=O)(=O)N2CCCCC2C)c(C)n(C)c1C (configuration not stated) returned IL-1B inflam inh 26, DT40 TDP1 no CPT 10µM*, HT1080NT lethal 10%, DT40 TDP1 CPT inconclusive and HT1080 IDH1KD tx -2%.
`Cc1ccc(Sc2nnc(Cc3ccccc3)c3ccccc23)cc1` gave IL-1B inflam inh -89*, DT40 TDP1 no CPT 23µM*, HT1080NT lethal -5%[9.24 µM], DT40 TDP1 CPT 26µM* and HT1080 IDH1KD tx -11%.
For COc1ccc(Nc2c(-c3ccc(N4CCOCC4)cc3)nc3ncccn23)cc1OC the results were DT40 TDP1 no CPT -25% and DT40 TDP1 CPT -14%.
Screening Oc1ccc(-c2csc(Nc3cccc4ccccc34)n2)cc1O returned IL-1B inflam inh 5, DT40 TDP1 no CPT 8.2µM*, HT1080NT lethal -12%, DT40 TDP1 CPT 0.92µM* and HT1080 IDH1KD tx -4%.
O=C(Nc1ccn(CCCN2CCN(c3ccccc3)CC2)c(=O)n1)OCc1ccccc1 was read as IL-1B inflam inh -23, DT40 TDP1 no CPT 15µM*, HT1080NT lethal -23%, DT40 TDP1 CPT inconclusive and HT1080 IDH1KD tx -1%.
Screening CN(C)c1ccc(NC(=O)Nc2csc3ccccc23)cc1 returned IL-1B inflam inh 0, DT40 TDP1 no CPT -26%, HT1080NT lethal -9%, DT40 TDP1 CPT -3% and HT1080 IDH1KD tx -8%.
For O=C1c2ccccc2C(=O)N1Nc1ccccc1 the results were IL-1B inflam inh -4, DT40 TDP1 no CPT -1%, HT1080NT lethal inconclusive, DT40 TDP1 CPT -4% and HT1080 IDH1KD tx -10%.
COc1cc(NCCCCC(C)N)c2nccc(C)c2c1 (configuration not stated) was read as IL-1B inflam inh -12, DT40 TDP1 no CPT 3.7µM*, HT1080NT lethal inconclusive, DT40 TDP1 CPT 5.8µM* and HT1080 IDH1KD tx inconclusive.
For Cc1ccc(NC(=O)CN(C)C(=O)CSc2nnc(C(F)(F)F)n2C)cc1 the results were IL-1B inflam inh -11, DT40 TDP1 no CPT -8%, HT1080NT lethal 15%, DT40 TDP1 CPT -2% and HT1080 IDH1KD tx 7%.
For CC[n+]1c(/C=C2/C=C(C)CC(C)(C)C2)sc2ccc(OC)cc21 the results were IL-1B inflam inh -112*, DT40 TDP1 no CPT 1.2µM*, HT1080NT lethal 21µM*, DT40 TDP1 CPT 2.3µM* and HT1080 IDH1KD tx inconclusive.
For COc1ccc2cc(-c3cc(C(=O)OCC(=O)Nc4c(C)n(C)n(-c5ccccc5)c4=O)c4ccccc4n3)ccc2c1 the results were IL-1B inflam inh 0, DT40 TDP1 no CPT 10µM*, HT1080NT lethal 9%, DT40 TDP1 CPT 13µM* and HT1080 IDH1KD tx -1%.
